Results as given in PubChem BioAssay (EPA / NIEHS).
Several values for one entry are separate records, joined by “and”; a condition that tells them apart may be missing. Equal entries are not always repeated. Some compounds were tested as several samples or in several runs, with calls that do not always agree. Activity calls are given as the source filed them. How the source made its calls: active means hit-call score of the fitted dose curve at least 0.9, where 1 is the maximum; inactive means score below 0.9.

Key:
[1] = target: Bile acid receptor (Homo sapiens) (UniProt Q96RI1); assay: ATG_IR1_CIS: Attagene CIS-FACTORIAL HepG2 Assay for human Nuclear Receptor Subfamily 1 Group H Member 4 (NR1H4), IR1 submotif (AID 2282946); conditions: IR1 reporter transcription, actives raise or lower the signal
Outline: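 Fluorescence of capillary-separated, HpaI-digested RT-PCR reporter products gave IR1-element mRNA induction in HepG2 cells 24 h after dosing. Endogenous transcription factors drove the cis-regulated reporters; activity was fitted bidirectionally against DMSO.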

[2] = ATG_GRE_CIS: Attagene CIS-FACTORIAL HepG2 Assay for human Glucocorticoid Response Elements (GRE) (AID 2282947); conditions: HepG2 GRE cis-reporter, Attagene multiplex mRNA; actives raise or lower the signal
Outline: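 Fluorescence intensity of reporter-specific cDNA fragments, separated by capillary electrophoresis, provides the signal. Constructs carry cis-regulating promoters in transiently transfected HepG2 liver cells; 24 h incubation; fitting is bidirectional against DMSO.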

[3] = ATG_ISRE_CIS: Attagene CIS-FACTORIAL HepG2 Assay for human Interferon Regulatory Factor 1 (IRF1) binding to an Interferon-Stimulated Response Element (ISRE) (AID 2282948); conditions: HepG2 ISRE cis-reporter (Attagene), mRNA transcription readout; actives raise or lower the signal
Outline: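 Endogenous transcription factor activity read as reporter transcript abundance via RT-PCR and capillary electrophoresis. HepG2 cells transiently transfected, 24 h chemical exposure. Gain or loss fitted against DMSO baseline.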

[4] = ATG_M_32_CIS: Attagene CIS-FACTORIAL HepG2 Assay for M32 Transcription Factor (Internal Marker) (AID 2282949); conditions: HepG2 Attagene cis-factorial M32 reporter, mRNA; actives raise or lower the signal;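 further: background control marker of the multiplexed CIS panel rather than a real target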
Outline: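 HepG2 human liver cells transiently transfected with cis-promoter-driven multiple reporter transcription units, dosed 24 h. Reporter mRNA quantified by RT-PCR, FAM-labelled primer extension, HpaI digest and capillary electrophoresis; bidirectional fit versus DMSO baseline.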

[5] = ATG_M_06_CIS: Attagene CIS-FACTORIAL HepG2 Assay for M06 Transcription Factor (Internal Marker) (AID 2282950); conditions: HepG2 Attagene CIS-FACTORIAL M06 internal marker reporter; actives raise or lower the signal
Outline: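 HepG2 liver cells, 24 h exposure. Reporter transcripts from transfected cis-element constructs quantified by RT-PCR/capillary electrophoresis fluorescence. Bidirectional curve fit against DMSO.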

[6] = target: Hypoxia-inducible factor 1-alpha (Homo sapiens) (UniProt Q16665); assay: ATG_HIF1a_CIS: Attagene CIS-FACTORIAL HepG2 Assay for human Hypoxia Inducible Factor 1 (HIF1A) (AID 2282951); conditions: HepG2 Attagene cis-factorial HIF1a reporter transcription; actives raise or lower the signal
Outline: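 Endogenous-TF cis reporter readout, human HepG2 cells, 24 h incubation; mRNA detected via RT-PCR and capillary electrophoresis fluorescence; DMSO-normalised bidirectional fitting.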

[7] = target: Hepatocyte nuclear factor 6 (Homo sapiens) (UniProt Q9UBC0); assay: ATG_HNF6_CIS: Attagene CIS-FACTORIAL HepG2 Assay for human Hepatocyte Nuclear Factor 6 (HNF6) (AID 2282952); conditions: HepG2 Attagene cis-factorial HNF6 reporter transcription; actives raise or lower the signal
Outline: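 Using cis-element reporters in HepG2 liver cells, the assay tracks endogenous factor-driven transcription 24 h post-dosing. Signal comes from 6-FAM-labelled, HpaI-digested RT-PCR fragments, with gain or loss scored against DMSO.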

[8] = target: Heat shock factor protein 1 (Homo sapiens) (UniProt Q00613); assay: ATG_HSE_CIS: Attagene CIS-FACTORIAL HepG2 Assay for human Heat Shock Transcription Factor 1 (HSE) (AID 2282953); conditions: HepG2 HSE cis-reporter, Attagene RNA transcription; actives raise or lower the signal
Outline: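 Endogenous transcription factor activity captured via cis-promoter reporter units transfected into HepG2; treatment lasted 24 h. Fluorescence intensity of reporter fragments analysed with bidirectional curve fitting, DMSO baseline.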

[9] = ATG_MRE_CIS: Attagene CIS-FACTORIAL HepG2 Assay for human Metal Responsive Element (MRE) (AID 2282954); conditions: HepG2 MRE cis-reporter transcription, Attagene multiplex; actives raise or lower the signal
Outline: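 Measured here is mRNA induction from an MRE cis-element reporter in HepG2 after 24 h, quantified by fluorescence of labelled RT-PCR products on capillary electrophoresis; gain- and loss-of-signal fits use DMSO as baseline.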

[10] = target: Paired box protein Pax-6 (Homo sapiens) (UniProt P26367); assay: ATG_Pax6_CIS: Attagene CIS-FACTORIAL HepG2 Assay for human Paired Box 6 (PAX6) (AID 2282956); conditions: HepG2 CIS-FACTORIAL PAX6 reporter transcription, RNA readout; actives raise or lower the signal
Outline: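 Read-out is reporter transcript level, measured by RT-PCR with fluorescent primer extension and capillary electrophoresis after 24 h dosing of transfected HepG2 cells. Activity in either direction fitted relative to DMSO control.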

[11] = ATG_PXRE_CIS: Attagene CIS-FACTORIAL HepG2 Assay for human Pregnane X Receptor Element (PXRE) (AID 2282957); conditions: HepG2 Attagene CIS-FACTORIAL PXRE reporter, mRNA; actives raise or lower the signal
Outline: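 Using HepG2 transfected with multiple reporter transcription units, endogenous factor-driven transcription was scored as reporter mRNA after 24 h exposure.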

[12] = ATG_RORE_CIS: Attagene CIS-FACTORIAL HepG2 Assay for human RAR-related Orphan Receptor Element (RORE) (AID 2282959); conditions: HepG2 Attagene cis-factorial RORE reporter, mRNA; actives raise or lower the signal
Outline: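 Measured here: transcript induction of a cis-regulated reporter in HepG2 cells transiently transfected via FuGene 6. After 24 h, RNA was processed by RT-PCR and fluorescent capillary electrophoresis; DMSO defined baseline activity.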

[13] = ATG_Sox_CIS: Attagene CIS-FACTORIAL HepG2 Assay for human SRY-box transcription factor (SOX) (AID 2282960); conditions: HepG2 Attagene cis-factorial SOX reporter, mRNA; actives raise or lower the signal
Outline: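 Using transiently transfected HepG2 cells, reporter transcription driven by cis elements was assessed 24 h after dosing. Signal was fluorescence of capillary-separated RT-PCR products, with DMSO defining baseline activity.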

[14] = target: Transcription factor Sp1 (Homo sapiens) (UniProt P08047); assay: ATG_Sp1_CIS: Attagene CIS-FACTORIAL HepG2 Assay for human Specificity Protein 1 (Sp1) (AID 2282961); conditions: HepG2 Sp1 cis-reporter transcription, actives raise or lower the signal
Outline: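 After transient transfection of HepG2 cells with cis-promoter reporter units and 24 h chemical treatment, reporter transcripts were quantified by RT-PCR and capillary electrophoresis fluorescence. Gain- and loss-of-signal fitted against DMSO.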

[15] = target: Signal transducer and activator of transcription 3 (Homo sapiens) (UniProt P40763); assay: ATG_STAT3_CIS: Attagene CIS-FACTORIAL HepG2 Assay for human Signal Transducer and Activator of Transcription 3 (STAT3) (AID 2282963); conditions: HepG2, Attagene cis-factorial STAT3 reporter transcription; actives raise or lower the signal
Outline: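 Fluorescence intensity of 6-FAM-labelled reporter fragments, separated by capillary electrophoresis after RT-PCR, gave the signal. Cells were HepG2 transfected with cis-element reporter units and treated 24 h; fitting was bidirectional relative to DMSO.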

[16] = ATG_TA_CIS: Attagene CIS-FACTORIAL HepG2 Assay for human TA Basal Promoter (AID 2282964); conditions: HepG2 Attagene CIS-factorial TA basal promoter reporter; actives raise or lower the signal
Outline: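 Fluorescence from labelled RT-PCR reporter fragments, separated by capillary electrophoresis, gives the signal. Cells: HepG2 transiently carrying multiple reporter units, 24 h chemical dosing. Gain or loss relative to DMSO.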

[17] = ATG_TCF_b_cat_CIS: Attagene CIS-FACTORIAL HepG2 Assay for human T-Cell-Factor with beta-catenin (TCF/b-cat) (AID 2282965); conditions: HepG2 TCF/beta-catenin cis-reporter transcription, actives raise or lower the signal
Outline: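 HepG2, transient MRTU transfection, cis-element-driven reporters (endogenous TFs). 24 h compound exposure. Readout: reporter mRNA by RT-PCR + 6-FAM primer extension, HpaI digest, capillary electrophoresis. Gain/loss fit vs DMSO baseline.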

[18] = ATG_PPRE_CIS: Attagene CIS-FACTORIAL HepG2 Assay for human Peroxisome Proliferator-activated Response Element (PPRE) (AID 2282958); conditions: HepG2 PPRE cis-element reporter, Attagene transcription factor profiling; actives raise or lower the signal
Outline: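 After human HepG2 hepatoma cells were transiently transfected with cis-promoter reporter constructs, they were exposed to test chemicals for 24 hours. Reporter RNA was then reverse-transcribed, PCR-amplified, FAM-labeled, HpaI-digested and quantified by capillary electrophoresis.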

[19] = ATG_SREBP_CIS: Attagene CIS-FACTORIAL HepG2 Assay for human Sterol Regulatory Element Binding (SREBP) (AID 2282962); conditions: HepG2 Attagene cis-factorial SREBP reporter, mRNA; actives raise or lower the signal
Outline: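 Endogenous SREBP activity read as cis-element-driven reporter transcript in transiently transfected HepG2, 24 h post-dosing; quantified via RT-PCR plus capillary electrophoresis of fluorescent fragments. Gain or loss of signal fitted relative to DMSO baseline.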

Measured: AC50

Transcription factor Sp1 (Homo sapiens), sequence (P08047 whole entry, looked up): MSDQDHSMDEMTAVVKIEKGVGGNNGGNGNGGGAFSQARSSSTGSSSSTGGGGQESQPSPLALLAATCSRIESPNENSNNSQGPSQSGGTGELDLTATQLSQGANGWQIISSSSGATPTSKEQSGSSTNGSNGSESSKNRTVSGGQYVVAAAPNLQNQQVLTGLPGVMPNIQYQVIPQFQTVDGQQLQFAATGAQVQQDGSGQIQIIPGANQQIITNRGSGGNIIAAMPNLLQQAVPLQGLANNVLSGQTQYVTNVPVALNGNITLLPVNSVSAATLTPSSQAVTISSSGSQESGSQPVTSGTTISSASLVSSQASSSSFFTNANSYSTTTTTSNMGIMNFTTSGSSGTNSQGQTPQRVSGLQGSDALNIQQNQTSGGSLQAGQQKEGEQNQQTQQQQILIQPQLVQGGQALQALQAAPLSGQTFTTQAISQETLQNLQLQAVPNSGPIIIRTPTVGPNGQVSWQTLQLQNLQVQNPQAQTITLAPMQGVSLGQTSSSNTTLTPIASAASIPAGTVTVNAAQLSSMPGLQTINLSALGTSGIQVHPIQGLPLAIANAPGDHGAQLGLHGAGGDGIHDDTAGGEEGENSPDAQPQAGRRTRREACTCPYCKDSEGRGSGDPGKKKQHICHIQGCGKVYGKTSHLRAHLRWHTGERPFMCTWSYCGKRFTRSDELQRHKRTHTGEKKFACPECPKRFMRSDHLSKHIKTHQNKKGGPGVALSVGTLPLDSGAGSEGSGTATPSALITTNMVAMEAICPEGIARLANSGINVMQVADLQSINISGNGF
Paired box protein Pax-6 (Homo sapiens), sequence (P26367 whole entry, looked up): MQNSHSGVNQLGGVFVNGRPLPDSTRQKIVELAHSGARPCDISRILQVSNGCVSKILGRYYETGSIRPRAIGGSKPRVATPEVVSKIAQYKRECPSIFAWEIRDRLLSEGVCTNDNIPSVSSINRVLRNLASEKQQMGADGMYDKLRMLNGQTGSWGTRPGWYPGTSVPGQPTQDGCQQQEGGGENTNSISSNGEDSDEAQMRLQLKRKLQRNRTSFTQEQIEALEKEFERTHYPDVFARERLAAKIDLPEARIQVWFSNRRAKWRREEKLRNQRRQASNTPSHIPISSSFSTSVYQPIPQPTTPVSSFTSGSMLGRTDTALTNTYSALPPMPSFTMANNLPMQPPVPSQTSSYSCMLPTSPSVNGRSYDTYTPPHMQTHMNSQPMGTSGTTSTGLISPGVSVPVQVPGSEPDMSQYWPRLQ
Hepatocyte nuclear factor 6 (Homo sapiens), sequence (Q9UBC0 whole entry, looked up, the tested form may be a part): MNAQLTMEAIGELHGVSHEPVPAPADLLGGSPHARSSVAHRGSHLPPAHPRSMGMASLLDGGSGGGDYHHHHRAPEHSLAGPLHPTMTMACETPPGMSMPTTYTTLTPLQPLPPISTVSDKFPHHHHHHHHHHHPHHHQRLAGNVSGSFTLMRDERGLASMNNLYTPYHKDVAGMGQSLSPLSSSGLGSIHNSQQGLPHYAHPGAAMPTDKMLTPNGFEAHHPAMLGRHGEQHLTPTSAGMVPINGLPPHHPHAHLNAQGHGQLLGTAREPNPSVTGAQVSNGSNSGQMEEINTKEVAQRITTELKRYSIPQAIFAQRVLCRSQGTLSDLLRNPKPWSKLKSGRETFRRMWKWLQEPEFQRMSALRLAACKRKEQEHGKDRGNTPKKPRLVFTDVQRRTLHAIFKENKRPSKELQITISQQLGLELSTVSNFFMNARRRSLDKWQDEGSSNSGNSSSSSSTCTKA
Hypoxia-inducible factor 1-alpha (Homo sapiens), sequence (Q16665 whole entry, looked up): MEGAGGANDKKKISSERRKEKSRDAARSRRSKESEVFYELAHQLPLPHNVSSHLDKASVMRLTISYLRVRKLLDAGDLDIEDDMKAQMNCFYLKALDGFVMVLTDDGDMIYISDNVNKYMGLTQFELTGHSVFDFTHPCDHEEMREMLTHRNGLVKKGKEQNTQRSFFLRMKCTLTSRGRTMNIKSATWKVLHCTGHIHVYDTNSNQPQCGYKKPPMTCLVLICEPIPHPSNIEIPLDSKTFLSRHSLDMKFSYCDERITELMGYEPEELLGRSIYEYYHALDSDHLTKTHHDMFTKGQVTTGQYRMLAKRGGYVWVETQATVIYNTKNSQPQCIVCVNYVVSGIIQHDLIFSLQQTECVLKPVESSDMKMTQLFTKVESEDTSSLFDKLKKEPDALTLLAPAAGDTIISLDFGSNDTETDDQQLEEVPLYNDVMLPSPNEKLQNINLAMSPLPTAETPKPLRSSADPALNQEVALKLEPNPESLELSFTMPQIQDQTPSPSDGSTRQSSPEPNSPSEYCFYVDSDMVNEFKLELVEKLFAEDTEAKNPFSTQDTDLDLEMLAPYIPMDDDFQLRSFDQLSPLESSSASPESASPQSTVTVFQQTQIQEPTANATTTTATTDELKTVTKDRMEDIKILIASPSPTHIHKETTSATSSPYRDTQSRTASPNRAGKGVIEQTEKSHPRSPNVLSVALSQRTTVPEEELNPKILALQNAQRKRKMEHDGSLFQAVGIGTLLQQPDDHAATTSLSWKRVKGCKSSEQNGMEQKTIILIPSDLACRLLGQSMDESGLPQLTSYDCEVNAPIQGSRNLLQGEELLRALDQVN
Bile acid receptor (Homo sapiens), sequence (Q96RI1 whole entry, looked up): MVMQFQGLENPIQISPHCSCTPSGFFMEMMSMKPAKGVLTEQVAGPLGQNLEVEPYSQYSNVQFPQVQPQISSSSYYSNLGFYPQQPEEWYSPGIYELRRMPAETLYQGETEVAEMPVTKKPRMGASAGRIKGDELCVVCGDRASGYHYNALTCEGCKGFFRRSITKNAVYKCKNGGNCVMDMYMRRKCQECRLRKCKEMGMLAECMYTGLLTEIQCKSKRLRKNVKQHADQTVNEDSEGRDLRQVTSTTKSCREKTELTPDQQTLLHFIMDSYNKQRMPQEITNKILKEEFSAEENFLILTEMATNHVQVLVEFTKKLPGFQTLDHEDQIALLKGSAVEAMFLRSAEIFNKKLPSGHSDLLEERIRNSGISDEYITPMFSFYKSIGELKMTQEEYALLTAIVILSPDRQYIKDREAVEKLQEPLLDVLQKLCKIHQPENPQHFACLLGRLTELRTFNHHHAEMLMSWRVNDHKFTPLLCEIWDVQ
Signal transducer and activator of transcription 3 (Homo sapiens), sequence (P40763 whole entry, looked up, the tested form may be a part): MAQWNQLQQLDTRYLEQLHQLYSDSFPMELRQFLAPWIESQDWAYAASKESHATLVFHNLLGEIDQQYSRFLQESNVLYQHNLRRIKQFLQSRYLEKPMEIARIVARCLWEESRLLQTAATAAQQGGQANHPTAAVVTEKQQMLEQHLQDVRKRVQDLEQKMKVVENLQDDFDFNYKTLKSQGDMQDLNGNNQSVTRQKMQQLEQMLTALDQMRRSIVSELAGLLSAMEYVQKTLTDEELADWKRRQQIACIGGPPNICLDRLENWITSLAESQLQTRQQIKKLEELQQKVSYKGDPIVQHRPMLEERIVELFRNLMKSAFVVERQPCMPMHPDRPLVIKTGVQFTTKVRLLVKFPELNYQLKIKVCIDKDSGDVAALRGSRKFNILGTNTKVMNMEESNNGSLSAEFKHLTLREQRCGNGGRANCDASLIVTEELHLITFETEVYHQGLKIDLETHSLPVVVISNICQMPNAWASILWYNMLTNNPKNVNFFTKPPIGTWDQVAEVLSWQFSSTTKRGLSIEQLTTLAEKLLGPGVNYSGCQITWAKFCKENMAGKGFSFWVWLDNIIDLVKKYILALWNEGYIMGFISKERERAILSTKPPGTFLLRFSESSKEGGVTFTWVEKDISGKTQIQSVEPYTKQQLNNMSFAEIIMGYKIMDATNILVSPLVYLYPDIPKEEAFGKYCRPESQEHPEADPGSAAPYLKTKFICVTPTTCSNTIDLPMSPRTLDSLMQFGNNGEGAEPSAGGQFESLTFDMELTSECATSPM
Heat shock factor protein 1 (Homo sapiens), sequence (Q00613 whole entry, looked up, the tested form may be a part): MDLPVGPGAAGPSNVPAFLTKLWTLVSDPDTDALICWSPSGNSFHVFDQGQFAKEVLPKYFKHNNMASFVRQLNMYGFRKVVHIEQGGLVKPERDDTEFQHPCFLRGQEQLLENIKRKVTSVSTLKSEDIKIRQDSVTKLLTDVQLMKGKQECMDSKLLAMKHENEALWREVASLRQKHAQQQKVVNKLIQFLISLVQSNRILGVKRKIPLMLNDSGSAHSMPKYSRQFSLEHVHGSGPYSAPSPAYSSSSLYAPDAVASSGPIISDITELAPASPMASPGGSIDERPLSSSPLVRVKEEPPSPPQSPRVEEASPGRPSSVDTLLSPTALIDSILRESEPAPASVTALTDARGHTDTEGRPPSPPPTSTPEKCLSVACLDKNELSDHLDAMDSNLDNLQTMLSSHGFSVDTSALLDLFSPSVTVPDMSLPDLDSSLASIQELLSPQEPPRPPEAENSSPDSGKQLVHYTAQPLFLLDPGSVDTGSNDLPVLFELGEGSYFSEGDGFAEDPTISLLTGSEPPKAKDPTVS

Oc1c(Cl)c(Cl)c(Cl)c(Cl)c1Cl
active: [3] 78.7 µM and 51 µM | [6] 3.43 µM and 20.6 µM | [7] 25.9 µM | [8] 31.5 µM and 75.4 µM and 142 µM | [9] 50 µM and 40.9 µM and 78.8 µM | [10] 50 µM and 14 µM and 34 µM | [11] 13.6 µM and 12.2 µM and 5.75 µM | [12] 24.1 µM and 5.68 µM and 4.77 µM | [13] 23.5 µM and 31.3 µM | [14] 20.7 µM and 27.9 µM and 166 µM | [16] 17.1 µM | [17] 11.8 µM
inactive: [1] | [2] | [3] | [4] | [5] | [6] | [7] | [13] | [15] | [16] | [17]

O=C(O)C(F)(F)C(F)(F)C(F)(F)C(F)(F)C(F)(F)C(F)(F)C(F)(F)C(F)(F)F
inactive: [1] | [2] | [3] | [4] | [5] | [6] | [7] | [9] | [10] | [12] | [13] | [14] | [19] | [15] | [16]
active: [3] 150 µM and 46.3 µM | [6] 50 µM | [9] 210 µM and 50 µM | [10] 224 µM and 50 µM | [11] 22.7 µM and 38.2 µM and 13.6 µM | [18] 33.4 µM and 89.8 µM and 34 µM | [12] 214 µM and 34.7 µM | [16] 50 µM | [17] 33.4 µM and 150 µM and 50 µM

OCC(O)CO
inactive: [1] | [2] | [3] | [4] | [5] | [6] | [7] | [8] | [9] | [10] | [11] | [18] | [12] | [13] | [14] | [15] | [16] | [17]
active: [11] 15.9 µM | [18] 26.1 µM

Cc1cc(O)ccc1Cl
not listed: [19]
inactive: all other assays above

Cc1cccc([N+](=O)[O-])c1
active: [6] 181 µM
not listed: [12]
inactive: all other assays above

COc1ccc(O)c(C(C)(C)C)c1
active: [6] 52.6 µM | [9] 148 µM | [10] 146 µM | [11] 8.2 µM | [14] 184 µM | [17] 162 µM
not listed: [12] | [18]
inactive: all other assays above
